The nature of this test: reversal of MRP1-mediated doxorubicin resistance, pilot screen, H69AR cells, doxorubicin co-treatment (AID 601). As to conditions: H69AR cells + 2 uM doxorubicin, CellTiter-Glo, 72 h; measured here: viability with 2 uM doxorubicin; at 10 µM; stronger effect = lower value. For orientation: Cellular ATP, detected with luciferase, serves as a proxy for viable cell number.
Usually viability stands for a read-out of living cells in per cent, often relative to untreated cells. With `CCOC(=O)C1CCN(C(=O)CN(c2ccc(Cl)c(C(F)(F)F)c2)S(C)(=O)=O)CC1`, the viability amounted to 102%.
As for `CCOc1ccccc1C(=O)Nc1cc(=O)n(C)c(=O)n1C`, the viability stood at 89.9%.
Under `Cc1ccc(-c2cc3nc4c(c(=O)n3[nH]2)CCCC4)cc1` stands 93.4%; under `CCOC(=O)C(C)Sc1nnc(Cc2cc(=O)[nH]c(=O)[nH]2)n1-c1ccc(Cl)cc1` (stereo not given), 98.2%.
With `c1nc(NCC2CCCO2)c2[nH]cnc2n1` (stereo not given), the viability came out at 83.3%.
In the case of `O=C(Nc1ccc(Cl)cn1)c1cccnc1`, the viability turned out to be 87.6%.
Take `O=C1c2ccccc2C(=O)N1C/C=C/CN1C(=O)c2ccccc2C1=O`: the viability stood at 92.3%.
With `O=c1oc2c3c4c(cc2cc1-c1nc2ccccc2[nH]1)CCCN4CCC3` the figure was 80.7%.
As to `CCCCC(=O)NCCc1cc2c(C)ccc(C)c2[nH]c1=O`, the viability was determined as 83.4%.
Under `O=C(NCc1ccc(F)cc1)c1cc2ccccn2n1` stands 80.6%; under `COc1cccc(C2C3=C(N=C4SCC(=O)N42)c2ccccc2CC3)c1OC` (stereo not given), 78.4%.
Regarding `CCOC(=O)N1CCC(c2cc(=O)n3[nH]c(C)c(-c4ccc(F)cc4)c3n2)CC1`, the viability was found to be 65.5%.
`C=CCn1c(=O)n(CCOC)c(=O)c2sc3ccccc3c21`: the viability is 100%.
Under `Cc1ccc2cc(CCNC(=O)C(C)C)c(=O)[nH]c2c1C` stands 92.3%; under `COc1ccc(S(=O)(=O)N2CCCC2C(=O)Nc2ccc(O)cc2)cc1` (stereo not given), 94.4%.
With `Cc1cccc(-n2ncc3c(NCc4cccnc4)ncnc32)c1` the figure was 91.2%.
In the case of `COc1cccc(NC(=O)C2CCCN(S(=O)(=O)c3cccc4cccnc34)C2)c1` (stereo not given), the viability was determined as 89.3%.
In the case of `CCc1nnc(NC(=O)COC(=O)CN2C(=O)c3ccccc3C2=O)s1`, the viability was 101%.
On to `O=C(C1CCN(c2nnc(-n3cccc3)s2)CC1)N1CCc2ccccc2C1`, for which the viability was 76.1%.
Under `Cc1c(C(=O)NC2CC2)oc2ccc(S(=O)(=O)N3CCCCCC3)cc12` stands 97.1%; under `Cc1sc2nc(SCC(=O)NCCO)n(C)c(=O)c2c1C`, 94.7%; under `S=c1[nH]nc(-c2ccccc2)n1C1C=CCCC1` (stereo not given), 84.4%.
In the case of `c1ccc(N2CCN(Cc3cn4cccnc4n3)CC2)cc1`, the viability was found to be 93.9%.
Take `CCCCc1ccc(NC(=O)C2CCCO2)cc1` (stereo not given): the viability is 82.2%.
As to `Cc1[nH]c2ccccc2c(=O)c1CN1CCCCC1`, the viability was 91.1%.
Take `Cc1ccccc1-n1c(Cn2c(=O)sc3ccccc32)nnc1SCC(=O)N1CCCC1`: the viability amounted to 81.1%.
As to `COc1ccccc1-n1c(=O)[nH]c2c(C(N)=O)nc(CC(C)C)nc21`, the viability amounted to 93%.
With `Cc1ccccc1-c1nc(CN2CCC(C(=O)N3CCC(C(N)=O)CC3)CC2)c(C)o1` the figure was 84.7%; with `CCCCN(CC)CCCNC(=O)c1cc2c(=O)n(C)c3ccccc3c2n1C`, 70.2%; with `Cc1nn(-c2ccc(F)cc2)c2c1cc(C#N)c1nc3ccccc3n12`, 80.9%.
For `CCCn1c(OC)nc2c1c(=O)n(C)c(=O)n2C`, the viability worked out at 94.1%.
As to `CCOC(=O)Cc1ccc(NS(=O)(=O)c2ccc(SC)cc2)cc1`, the viability is 82.8%.
In the case of `CC(C)Sc1nc2c(c(=O)n1-c1ccc(F)cc1)SCC2`, the viability was found to be 81.1%.
Turning to `COc1cccc(C2CC(c3c(Cl)cccc3Cl)n3nc(N)nc3N2)c1` (stereo not given), the viability was 79.3%.
With `Cc1cccc(OCCNC(=O)c2ncn[nH]2)c1`, the viability was determined as 88.5%.
Turning to `COc1ccc(S(=O)(=O)N2CCN(c3ccc(C)cc3C)CC2)cc1OC`, the viability turned out to be 98.2%.
For the molecule `CS(=O)(=O)NCCSCc1c(F)cccc1Cl`, the viability turned out to be 89.7%.
Consider `CC(C)CCNC(=O)Cn1c(NCCC(C)C)nc2c1c(=O)n(C)c(=O)n2C`, for which the viability was found to be 94%.
For the molecule `CCOC(=O)N1CCC(NC(=O)C2CCCN(C(=O)c3cc4sccc4n3C)C2)CC1` (stereo not given), the viability amounted to 95.7%.
Regarding `CCOC(=O)N1CCC(NC(=O)c2cc(C(=O)NC3CCCC3)ccc2CO)CC1`, the viability was determined as 87.3%.
